# Screening data (PubChem BioAssay)
# This is a sample that favours compounds with a hit; in the whole collection about 27% have one here.
# CYP2C19 act: human CYP2C19 activators, primary screen, biochemical, luminescence. recombinant CYP2C19, luciferin-H EGE luminescence; hits give high values; 0 = fully inhibited enzyme, 1 = untreated enzyme. 96,000 tested, under 10 active. activation factor at 5 µM. AID 1025, 2008;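 active = activation factor of at least 2 at 5 µM in the primary screen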
# Cav32 inh: Cav3.2 calcium influx blockers – cell-based, Fluo-4 calcium fluorescence, FDSS, MLSMR library, primary screen | 100,000 compounds, 4% hits | B-score at 10 µM | Cav3.2-expressing cells; hits give low values;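 active = single-dose well whose peak fluorescence ratio is a statistical outlier from its plate by either plate-standardised score or position-corrected B-score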
# CYP2C9 inhib: blockers of cytochrome P450 2C9 activity – biochemical, luminescence, ADME assay, primary screen | P11712 | CYP2C9 Supersomes, luciferin-H conversion | inhibition, % at 5 µM | 96,000 compounds, 20% hits | AID 777, 2007;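 active = blocking of liver enzyme CYP2C9 beyond about 50% at 5 µM, limit read from the data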
# Target sequence (P11712 whole entry, looked up): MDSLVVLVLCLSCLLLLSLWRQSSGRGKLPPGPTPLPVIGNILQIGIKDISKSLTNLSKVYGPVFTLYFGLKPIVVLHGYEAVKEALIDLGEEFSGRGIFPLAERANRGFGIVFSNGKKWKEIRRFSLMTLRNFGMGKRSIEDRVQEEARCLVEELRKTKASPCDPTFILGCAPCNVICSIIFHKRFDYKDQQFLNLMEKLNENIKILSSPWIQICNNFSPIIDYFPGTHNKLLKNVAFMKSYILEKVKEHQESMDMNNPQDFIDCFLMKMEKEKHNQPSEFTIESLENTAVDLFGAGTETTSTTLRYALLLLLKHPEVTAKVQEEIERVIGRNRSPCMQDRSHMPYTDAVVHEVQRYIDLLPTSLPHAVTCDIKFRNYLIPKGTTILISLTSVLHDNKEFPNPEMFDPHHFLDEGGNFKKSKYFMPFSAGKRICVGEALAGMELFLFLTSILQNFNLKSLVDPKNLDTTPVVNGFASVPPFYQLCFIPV
# CYP2C19 inhib: blockers of cytochrome P450 2C19 activity – biochemical, luminescence, ADME assay, primary screen; P33261; CYP2C19 Supersomes, luciferin-H EGE luminescence, 30 min; inhibition, % at 5 µM; 96,000 compounds, 21% hits;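 active = CYP2C19 inhibition above a set limit at 5 µM in the primary screen, cut at about 50% in these data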
# CYP2C9 act: human CYP2C9 activators, primary screen, biochemical, luminescence; activation factor at 5 µM; Cytochrome P450 2C9 (Homo sapiens), P11712; 96,000 compounds, 1.4% hits; recombinant CYP2C9, luciferin-H conversion; hits give high values; factor 1 = untreated enzyme, 0 = blocked;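 active = activation factor of 2 or more for CYP2C9 at a 5 µM dose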
# A number is an active result; . = inactive; / = no result shown.
SMILES,CYP2C19 act,Cav32 inh,CYP2C9 inhib,CYP2C19 inhib,CYP2C9 act
COc1cccc(N2C(=O)NC(=O)C3(Cc4cc(C)ccc4N(C)C3)C2=O)c1 (configuration not stated),.,.,83.9,.,.
CC(=NCCN1CCCCC1)c1c(O)n(-c2ccc(Cl)cc2)c(=O)[nH]c1=O,.,.,.,.,.
CC(C)OCCCNC(=O)c1c(N)n(CC2CCCO2)c2nc3ccccc3nc12 (configuration not stated),.,-4.48,84.9,66.6,.
Cc1ccc(-n2nc(C)c3c2NC(=O)CSC3c2ccc3c(c2)OCO3)cc1 (configuration not stated),.,-8.4,.,.,.
O=C(Cc1ccc(Br)cc1)N1CCN(Cc2ccccc2)CC1,.,.,86.7,83.6,.
Cc1ccc(S(=O)(=O)Nc2cc(C(=O)N3CCC4(CC3)OCCO4)ccc2N2CCCCC2)cc1,.,.,62.6,54.3,.
CC(=O)[C@@]1(O)CC[C@H]2[C@@H]3CC=C4C[C@@H](O)CC[C@]4(C)[C@H]3CC[C@@]21C,/,.,/,/,/
Cc1ccc(N(C)C(=O)Oc2ccc(C(=O)c3ccc(Cl)cc3)cc2)cc1,.,.,59.7,50.4,.
Fc1ccccc1CCNCc1cccc(Cl)c1Cl,.,.,.,86,.
Cc1nn(C2CCOC(C)(C)C2)c2c1C(c1ccc(OC(C)C)cc1)SCC(=O)N2 (configuration not stated),.,.,.,.,.
CC(C)C(=O)c1cn(Cc2ccccc2C#N)c2ccccc12,.,-5.6,.,60,.
CN(C)P1(N(C)C)=Nc2c(c(N)nn2C)C(c2ccccc2)=N1,.,.,.,.,.
COC(=O)C(C)Oc1cc(C)cc2oc(=O)c3c(c12)CCCC3 (configuration not stated),.,.,92,55,.
COCCCNC(=O)c1c(NC(=O)c2ccccc2)n(Cc2ccccc2)c2nc3ccccc3nc12,/,-5.69,/,/,/
COc1ccc(Br)cc1CN1CCN(C(=O)Cc2ccccc2)CC1,.,.,81.1,87.8,.
CN(Cc1ccccc1)C(=C(Cl)Cl)/C(=C1/NCCN1Cc1ccc(Cl)nc1)[N+](=O)[O-],.,.,.,93,.
COC(=O)C1=C(c2cc3ccccc3s2)C[C@@H]2CC[C@H]1N2C(=O)NCCNC(C)=O,/,.,/,/,/
CCOC(=O)C1C(=O)NC2(C)CC1c1cc(OC)ccc1O2 (configuration not stated),.,.,.,.,.
CCCCCSc1cc(OC)c(CCNC)cc1OC,.,.,.,62.4,.
Clc1cccc(Cl)c1C1N2CCCN12 (configuration not stated),.,.,.,.,.
Nc1cccc(N=Cc2c(O)n(Cc3ccc(F)cc3)c(=O)[nH]c2=O)c1,/,.,/,/,/
N=C1C(c2ccccc2)=C(O)CN1Cc1ccco1,.,.,.,.,.
COCCOC(=O)c1c(C)n(C)c2ccc(OC(=O)N(C)C)cc12,.,.,54,.,.
CN(C)C(=O)Oc1c(Cl)cc(Cl)c2ccccc12,.,.,.,.,3.1
C=COCCn1c(C)c(C(=O)OCC)c2cc(O)ccc21,.,.,71,85,.
SMILES,CYP2C19 act,Cav32 inh,CYP2C9 inhib,CYP2C19 inhib,CYP2C9 act
CCCC(=O)Nc1cc(C(=O)N2CCC3(CC2)OCCO3)ccc1S(=O)(=O)c1ccc(C)cc1,.,.,.,.,.
CCCNC(=O)c1c(N)n(CC2CCCO2)c2nc3ccccc3nc12 (configuration not stated),.,-6.16,.,.,.
C[N+]12CCC(CC1)C(C#N)(N1CCOCC1)C2 (configuration not stated),.,.,.,.,.
CCN(CC)CCN=Cc1c(O)n(CCC2=CCCCC2)c(=O)[nH]c1=O,.,.,.,.,.
O=C(C1CCC(=O)N1Cc1ccccc1Cl)N1CCC2(CC1)OCCO2 (configuration not stated),.,.,.,.,.
O=C(CNS(=O)(=O)c1ccc(Br)s1)N1CCC2(CC1)OCCO2,.,.,.,58,.
Cc1ccccc1-c1nc(CS(=O)CC(=O)N2CCC3(CC2)OCCO3)c(C)o1 (configuration not stated),.,.,.,.,.
CC(=O)O[C@@H]1[C@H]2CC[C@@H]3[C@]1(C[C@@H](OC(C)=O)[C@@]1(O)C([C@@H]4O[C@@H]4C1(C)C)[C@]3(C)O)C[C@@]2(C)O (some centres not stated),/,.,/,/,/
Cc1cc2c(s1)NC(=O)CN=C2c1cccs1,.,.,.,50.5,.
O=C(c1cc2c(s1)-c1ccccc1OC2)N1CCC2(CC1)OCCO2,.,/,.,84.2,.
Nc1ccc(N2CCN(Cc3ccccc3Cl)CC2)c(Cl)c1,.,.,86.5,96.7,.
CC(C)OC(=O)C1C(=O)NC2(C)CC1c1ccccc1O2 (configuration not stated),.,.,.,60,.
COc1ccc(Cn2c(N)c(C(=O)NCc3ccco3)c3nc4ccccc4nc32)cc1,.,/,84,59,.
CCOP(=O)(OCC)C(NC(=O)c1ccccc1Cl)=C(Cl)Cl,.,.,.,.,.
COc1ccc(OC)c(N2C(=O)NC(=O)C3(Cc4cc(C)ccc4N(C)C3)C2=O)c1 (configuration not stated),.,.,80.1,.,.
CCOP(=O)(C(NC(=O)c1ccccc1Cl)=C(Cl)Cl)c1ccccc1 (configuration not stated),.,.,57.0,77.4,.
COC(=O)C1=C(c2ccc(S(C)(=O)=O)cc2)C[C@@H]2CC[C@H]1N2C(=O)NC(C)C,/,.,/,/,/
CCCCCn1c(N)c(C(=O)NCCN2CCOCC2)c2nc3ccccc3nc21,.,/,.,.,.
CN1CCc2nc3ccc(F)cc3c(C(N)=O)c2C1,.,.,.,.,.
CN(C)[C@@H]1C(=O)C(C(N)=O)=C(O)[C@@]2(O)C(=O)C3=C(O)c4c(O)cccc4[C@@](C)(O)[C@H]3[C@H](O)[C@@H]12,/,-3.75,/,/,/
Cc1cccc(C)c1NC(=O)CN(C)CC(=O)Nc1ccc(C#N)c(Cl)c1,.,.,53,.,.
CCCCCCCSc1cc(OC)c(CCNC)cc1OC,.,.,.,80.6,.
O=C(Nc1ccc(Cl)cc1)Nc1nccs1,.,.,.,.,.
O=C(Cn1cnc2sc3c(c2c1=O)CCCC3)NCCC(=O)N1CCC2(CC1)OCCO2,/,.,/,/,/
O=C(O)C1CN2CCC1CC2 (configuration not stated),.,.,.,.,.
CN1CCC(OC(=O)C2c3ccccc3Oc3ccccc32)CC1,.,.,.,.,.
Cc1nn(C)c(C)c1P(=S)(c1c(C)nn(C)c1C)N(C)C,.,.,.,.,.
CCOc1cccc(OCC)c2c(C)[n+](CC3CCCO3)c(C)c1-2 (configuration not stated),.,/,.,.,.
